TDP1 block: TDP1 (human) enzyme inhibition | AID 485290 | Potency, µM (top dose mostly 130 µM), actives largely listed as inhibitors | recombinant TDP1, AlphaScreen DNA substrate cleavage | Q9NUW8 | actives 0.28% (n = 350,000); further: nearly all actives have a fitted effect of over 40% in size
Target sequence (Q9NUW8 whole entry, looked up): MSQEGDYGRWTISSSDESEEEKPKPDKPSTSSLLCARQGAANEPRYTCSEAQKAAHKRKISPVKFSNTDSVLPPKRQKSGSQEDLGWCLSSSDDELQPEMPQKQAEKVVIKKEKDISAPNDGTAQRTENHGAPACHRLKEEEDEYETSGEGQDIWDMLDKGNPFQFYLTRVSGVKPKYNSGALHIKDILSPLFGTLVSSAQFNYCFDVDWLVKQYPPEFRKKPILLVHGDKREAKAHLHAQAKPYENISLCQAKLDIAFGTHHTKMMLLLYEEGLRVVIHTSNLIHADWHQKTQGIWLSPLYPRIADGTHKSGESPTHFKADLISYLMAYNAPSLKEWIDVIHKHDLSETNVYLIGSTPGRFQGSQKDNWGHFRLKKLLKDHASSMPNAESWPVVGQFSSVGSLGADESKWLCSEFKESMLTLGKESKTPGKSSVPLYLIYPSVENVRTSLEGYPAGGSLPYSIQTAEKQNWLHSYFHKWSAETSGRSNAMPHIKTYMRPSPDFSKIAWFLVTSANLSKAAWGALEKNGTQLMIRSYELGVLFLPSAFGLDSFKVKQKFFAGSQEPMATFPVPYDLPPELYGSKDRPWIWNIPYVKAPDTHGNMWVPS
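Enzyme-compound mixtures sat 15 min at room temperature, followed by a 5 min reaction with 15 nM final substrate and 10 min with AlphaScreen beads. Recombinant human Tdp1 was used at 1 nM final.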
TGFb inhibitor: inhibitors of TGF-b signaling; Potency, µM (highest dose often 46.1 µM), hits mostly inhibitors; AID 588855; actives 1.2% (n = 410,000); HepG2 CAGA-GFP TGF-b/SMAD3 reporter, GFP fluorescence, 18 h; TGF-beta stimulated, 500 pg/mL final; further: nearly all actives have a fitted effect of over 65% in size
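Inhibition of TGF-beta-driven CAGA-GFP reporter expression in HEPG2 cells is measured by cellular GFP fluorescence after 18 h stimulation with 500 pg/mL recombinant TGF-beta in 1% FBS medium at 37 degrees C.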
IL-1B inflam inh: inflammasome signaling inhibition, IL-1 beta readout. THP-1 LPS/ATP IL-1B secretion, AlphaLISA, 16 h; stronger effect = lower value. activity change, % at 57.5 µM. actives 4.7% (n = 360,000); in the data active means activity change below about -50%; inconclusive means mostly about -30% to -49%
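THP-1 cells pretreated 1 hr with compounds (up to 57.5 uM final), then stimulated with LPS (250 ng/mL final) plus ATP (1.25 mM final); secreted IL-1B measured by AlphaLISA after 16 hr, decreased signal indicating inhibition.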
DT40 TDP1 CPT: growth inhibition of DT40 Tdp1-/-;hTDP1 cells with camptothecin (screen for TDP1 inhibitors) | Potency, µM (top dose mostly 46.2 µM), most hits filed as inhibitors | AID 686979 | chicken DT40 Tdp1-/-;hTDP1 cells + 20 nM CPT, ATP luminescence, 48 h | actives 12% (n = 420,000); further: nearly all actives have a fitted effect of over 55% in size
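Chicken DT40 Tdp1-/- cells stably complemented with human TDP1 were seeded at 400 cells/well in medium containing 20 nM camptothecin, exposed to pin-transferred compounds, and grown at 37 °C for at least 48 hr. Viability was read as ATP luminescence.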
HepG2 viability: counter-screen for TGF-b inhibitors: cytotoxicity in HepG2 cells; AID 588856; Potency, µM (doses to about 46.1 µM), most hits filed as cytotoxic; actives 0.76% (n = 410,000); HepG2 CAGA-GFP viability, ATP luminescence, 18 h
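CellTiter-Glo luminescence gave cytotoxicity after 18 hours at 37 degrees C. The cells were HepG2 CAGA-GFP in 1% FBS DMEM, stimulated with 500 pg/mL TGF-beta after compound addition. %Activity was normalised to no-cell wells (complete cell-killing) and DMSO (no toxicity), and curves were fitted and classified.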
DT40 TDP1 no CPT: qHTS for Inhibitors of human tyrosyl-DNA phosphodiesterase 1 (TDP1): qHTS in cells in absence of CPT; DT40 Tdp1-/- hTDP1 cells, no CPT, ATP luminescence, 48 h; Potency, µM (top dose mostly 46.2 µM), most hits filed as inhibitors; actives 15% (n = 420,000); further: nearly all actives have a fitted effect of over 55% in size
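Compound effects on proliferation are scored in DT40 Tdp1-/-;hTDP1 cells in the absence of CPT. ATP levels (CellTiter-Glo luminescence) are recorded after a ≥48 hr, 37 °C incubation.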
Large screens that a line does not name were inactive. A selection: hits, their analogues and other compounds. The true share with any hit is near 19%. Unless noted, the call rests on the fitted dose curve; in most records, active means well fitted curve in the direction sought with a large enough effect; inconclusive means small, poorly fitted or top-dose-only effect, or another doubt; inactive means no such curve, though single readings can be large; an effect the other way counts as inactive or inconclusive.

COc1cc(OC)c2c(C)cc(=O)oc2c1C(CCN1CCCC(C)C1)c1ccc(N(C)C)cc1 (stereo unspecified)	none (no result: IL-1B inflam inh, DT40 TDP1 CPT, DT40 TDP1 no CPT)
CC(NC(=O)C1CCN(C(=O)[C@@H]2Cc3ccccc3CN2)CC1)c1ccccc1 (stereo partly specified)	none
COc1ccc(C2c3c(-c4ccc(F)cc4)n[nH]c3C(=O)N2c2ccccc2)cc1OC (stereo unspecified)	DT40 TDP1 CPT inconclusive, DT40 TDP1 no CPT inconclusive (no result: TDP1 block, IL-1B inflam inh)
COc1ccc(-c2c(C#Cc3ccc(N(C)C)cc3)c3ccccc3n2C)cc1	TGFb inhibitor inconclusive, DT40 TDP1 CPT 23µM, DT40 TDP1 no CPT inconclusive
Cc1ccc2nc(/C(C#N)=C/c3ccc(-c4cccc([N+](=O)[O-])c4)o3)[nH]c2c1	DT40 TDP1 CPT inconclusive, DT40 TDP1 no CPT inconclusive
CC1CCCN(C(=O)C(Cc2ccccc2)n2cccc2)C1 (stereo unspecified)	DT40 TDP1 CPT 14.6µM
COc1ccc(-c2csc(NC(=O)CSCc3c(C)noc3C)n2)cc1OC	IL-1B inflam inh inconclusive, DT40 TDP1 CPT inconclusive, DT40 TDP1 no CPT 9.2µM
Cc1csc(NC(=O)c2ccncc2)n1	none
COc1cc(NC(=O)c2nn(C)c3c2COc2ccccc2-3)cc(OC)c1OC	DT40 TDP1 CPT 4.6µM, DT40 TDP1 no CPT 3.3µM (no result: IL-1B inflam inh)
COCCCCC(=NOCCN)c1ccc(C(F)(F)F)cc1	DT40 TDP1 CPT 13.3µM, DT40 TDP1 no CPT 23.7µM (no result: TGFb inhibitor, IL-1B inflam inh, HepG2 viability)
Cc1cc(N/N=C/c2c[nH]c3ccccc23)c2ccccc2n1	none
CCCN(C(=O)COc1cc(=O)n(CC)c2ccccc12)c1ccc(C(C)C)cc1	TGFb inhibitor inconclusive, DT40 TDP1 CPT 16.4µM, DT40 TDP1 no CPT 10.3µM (no result: IL-1B inflam inh)
COc1ccc(OC)c(NC(=O)c2ccc3nc(-c4ccccc4)c(-c4ccccc4)nc3c2)c1	none (no result: TGFb inhibitor, IL-1B inflam inh, DT40 TDP1 CPT, HepG2 viability, DT40 TDP1 no CPT)
COc1ccc(CN(C)CC(=O)Nc2cccc(S(N)(=O)=O)c2)c(OC)c1OC	DT40 TDP1 CPT inconclusive
CCn1nccc1C(=O)Nc1nc2ccccc2n1CCN1CCCCC1	IL-1B inflam inh inconclusive, DT40 TDP1 CPT 35µM, DT40 TDP1 no CPT inconclusive
COC(=O)C1N[C@@H]([C@@H](NC(=O)COc2ccccc2)C(=O)NCc2ccsc2)SC1(C)C (stereo partly specified)	DT40 TDP1 no CPT inconclusive (no result: TDP1 block)
CSC(=Nc1ccccc1)N=C(SCc1ccccc1)N(C)C	TGFb inhibitor 5.6µM, IL-1B inflam inh -104, DT40 TDP1 CPT 1.2µM, HepG2 viability 7.1µM, DT40 TDP1 no CPT 1.3µM (no result: TDP1 block)
O=C1/C(=C/c2ccncc2)CCC/C1=C\c1ccncc1	TGFb inhibitor 3.2µM, IL-1B inflam inh inconclusive, DT40 TDP1 CPT 2.1µM, HepG2 viability 13µM, DT40 TDP1 no CPT 0.82µM
COc1ccc2c(c1)C(C)=CC(C)(C)N2S(=O)(=O)c1ccc(C)cc1	TGFb inhibitor inconclusive, DT40 TDP1 CPT 5.8µM, DT40 TDP1 no CPT 5.17µM
O=C(Nc1c2c(nn1-c1ccc(Cl)cc1)CS(=O)(=O)C2)c1ccc2c(c1)OCO2	none
CCc1ccc(CN2CCC(n3nccc3NC(=O)c3ccccc3C)CC2)cc1	TGFb inhibitor inconclusive, DT40 TDP1 CPT 21µM, DT40 TDP1 no CPT inconclusive
Cc1ccc(-c2nc3ccccc3[nH]2)cc1NC(=O)c1sc2cc(Cl)ccc2c1Cl	DT40 TDP1 CPT 8.2µM, DT40 TDP1 no CPT 16µM
CCOC(=O)C(C(=O)OCC)C(C)(C)/C(C)=N\Nc1ccc([N+](=O)[O-])cc1[N+](=O)[O-]	DT40 TDP1 CPT inconclusive, DT40 TDP1 no CPT inconclusive (no result: TDP1 block)
C/C(=C\C[Si](C)(C)C)CCC=O	none (no result: TGFb inhibitor, IL-1B inflam inh, DT40 TDP1 CPT, HepG2 viability, DT40 TDP1 no CPT)
Cc1ccc(Cc2c(C3CCCCC3)nc3ccc(Br)cn23)cc1	TGFb inhibitor inconclusive, DT40 TDP1 CPT inconclusive, DT40 TDP1 no CPT 20.6µM (no result: TDP1 block)
